Hits are enriched below; roughly 5.9% of the tested compounds scored in any of these assays.
GLP1R ag – activates the human GLP-1 receptor; P43220; HEK293 GLP-1R CRE-luciferase, luminescence, 4-6 h; cells express a hypersensitive GLP-1R form; Potency, µM (series often up to 45.6 µM), for the others: top-dose activation, hits mostly activators; 380,000 tested, 0.007% active; note: % of control where 0% means no effect
RORg inh – inhibitors of mouse ROR gamma transcriptional activity; 310,000 tested, 5.4% active; Potency, µM (doses to about 53.6 µM), inactives show at the top dose activity change, negative = inhibition, usual class: inhibitors; Drosophila S2 Gal4-RORgamma UAS-luciferase reporter, 20 h; note: % is set by controls: 0 for no effect and ±100 for the full control effect; nearly all actives have a fitted effect of over 60% in size
Target sequence (P51450 whole entry, looked up, the tested form may be a part): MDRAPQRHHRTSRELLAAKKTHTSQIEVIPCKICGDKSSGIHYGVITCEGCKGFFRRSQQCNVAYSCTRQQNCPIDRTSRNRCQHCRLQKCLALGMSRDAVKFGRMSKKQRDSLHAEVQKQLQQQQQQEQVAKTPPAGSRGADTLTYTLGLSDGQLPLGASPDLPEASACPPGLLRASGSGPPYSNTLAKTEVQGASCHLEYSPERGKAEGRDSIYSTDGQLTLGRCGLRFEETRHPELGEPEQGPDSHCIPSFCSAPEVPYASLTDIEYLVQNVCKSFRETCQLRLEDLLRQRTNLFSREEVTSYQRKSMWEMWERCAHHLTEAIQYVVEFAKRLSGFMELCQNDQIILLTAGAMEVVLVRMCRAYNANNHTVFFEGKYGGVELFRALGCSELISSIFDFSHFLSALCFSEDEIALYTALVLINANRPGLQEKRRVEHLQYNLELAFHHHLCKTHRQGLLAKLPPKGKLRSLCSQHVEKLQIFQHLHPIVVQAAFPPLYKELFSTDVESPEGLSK
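Using a luciferase readout, inhibitors were identified by reduced reporter activity in Drosophila cells coexpressing a copper-inducible Gal4–ROR gamma fusion and UAS-driven Photinus luciferase, incubated 20 hr after 700 uM copper sulfate.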
GLP1R cytotox – cytotoxicity in counter-screen for GLP-1R inverse agonists; HEK293 cAMP-luciferase reporter cells, luminescence, 24 h; Potency, µM (titrated, usually from 38.3 µM), for the others: at the top dose activity change, negative = inhibition, usual class: inhibitors; 410,000 tested, 0.13% active;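 note: loss of luciferase light is scored as toxicity; % is set by controls: 0 for no effect and ±100 for the full control effect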
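To flag toxic compounds, the library was rerun on cells for 24 hr at 37 deg C and 5% CO2. Viability-linked luminescence was captured 12 min after adding luciferase detection reagent.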
VP16 counter – inhibits Gal4-VP16 luciferase reporter, ROR gamma counter-screen; Drosophila S2 Gal4-VP16 UAS-luciferase, luminescence, 20 h; 310,000 tested, 3.5% active; Potency, µM (series often up to 53.6 µM), for inactives: at the highest dose activity, negative = inhibition, actives largely listed as inhibitors;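 note: Gal4-VP16 expression switched on by copper sulfate through the metallothionein promoter; % is set by controls: 0 for no effect and ±100 for the full control effect; nearly all actives have a fitted effect of over 50% in size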
GLP1R inv ag – inverse agonists of human GLP-1 receptor | AID 624417 | Potency, µM (highest dose often 38.3 µM), inactives show top-dose activity change, negative = inhibition, actives largely listed as inhibitors | HEK293 GLP-1R CRE-luciferase, luminescence, 24 h; GLP-1R form is constitutively active | 410,000 tested, 1.6% active; note: % is set by controls: 0 for no effect and ±100 for the full control effect; nearly all actives have a fitted effect of over 55% in size
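Inverse agonists were sought by their lowering of basal cAMP reporter luciferase output in HEK293 cells stably carrying constitutively active human GLP-1R, after 24 h compound treatment.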
* hit, by the source's call; ? = inconclusive; nt = no result shown; [ ] = dose if it differs, or a comment. Calls come from the whole dose curve; as a rule, active = well fitted curve in the direction sought with a large enough effect; inconclusive = small, poorly fitted or top-dose-only effect, or another doubt; inactive = no such curve, though single readings can be large; an effect the other way counts as inactive or inconclusive. Potency is the fitted concentration of half-maximal effect.

SMILES | GLP1R ag | RORg inh | GLP1R cytotox | VP16 counter | GLP1R inv ag
Cc1ccc(Cl)cc1-n1ncc2c(NC3CCCCCC3)ncnc21 | nt | nt | -27.7% | nt | 4.47µM*
CCOC(=O)Nc1ccc2c(c1)N(CCCN(C)C)c1ccccc1CC2 | -5.5% | -9.1% | 2.7% | 0.5% | 12.6µM*
COc1ccc(O)c(/C=N/NC(=O)c2ccc(OCc3cccc(Br)c3)cc2)c1 | -5.3% | 5.01µM* | -16.9% | 4.47µM* | 0.0%
C[C@@]12CCC=C[C@H]1[C@H](c1ccc(/C=C/c3ccccc3)cc1F)N(Cc1ccccc1)C2=O | 3.3% | -2.5% | 20.8% | 0.7% | 7.94µM*
COc1cc(C(=O)NC(=S)N(CCc2ccccc2)CCc2ccccc2)cc(OC)c1OC | -41.2% | 0.398µM* | -17.2% | 0.794µM* | ?
CCOC(=O)c1c(Nc2ccc(C)cc2)nnc(-c2ccccc2)c1-c1ccccc1 | -2.8% | nt | 0.0% | nt | 11.2µM*
Cc1ccc2sc(-c3ccc(N)cc3)nc2c1 | nt | nt | -1.7% | nt | ?
O=C(/C=C/c1ccc(F)cc1)NC(=S)Nc1ccccc1 | 3.9% | 7.94µM* | -28.6% | 10µM* | 23.6%
Cc1cccc(C(=O)N(CCc2ccccc2)Cc2ccccc2)c1[N+](=O)[O-] | -4.3% | 17.1% | -19.2% | 1.0% | 3.16µM*
COc1ccc(-c2nnc(-c3ccccc3O)o2)cc1 | 6.9% | ? | 0.2% | 12.6µM* | 9.1%
O=C(N/N=C(\c1ccccc1)c1cccnc1)c1cccc(F)c1 | -4.9% | 0.126µM* | ? | nt | ?
Cc1noc(C)c1-c1nccc(N(C)C)n1 | nt | -40.6% | nt | -17.7% | nt
CCCn1c(-c2ccc(F)cc2)nc2c(NCCN(C)C)nc(C)nc21 | nt | -17.0% | nt | 5.4% | nt
Cc1ccc(NC(=O)CN(C)C(=O)c2cccnc2Nc2cccc(C(F)(F)F)c2)cc1 | -0.5% | ? | ? | 12.6µM* | ?
COc1ccc(C(CCNCc2ccc(OC(C)C)cc2)C(C)C)cc1 (stereo not given) | 11.2% | 12.6µM* | ? | ? | ?
COc1ccc(C(=O)N2CCC[C@@]3(CCN(c4ccccc4)C3)C2)cc1 | nt | 25.3% | nt | -11.5% | nt
CC(=O)NCCCS(=O)(=O)O | -2.3% | 24.0% | nt | -0.2% | nt
N#CCCn1cc(/C=N/NC(N)=S)c(-c2ccc(Br)cc2)n1 | 19.9% | 0.224µM* | ? | 0.501µM* | -13.6%
Cn1c(=O)c2c(c3ccccc31)OC(=O)CC2c1cccc(F)c1 (stereo not given) | nt | nt | -16.1% | nt | 5.8%
CCn1ccnc1CN1CCCC(C(=O)c2ccc3cc(OC)ccc3c2)C1 (stereo not given) | 12.3% | 0.0224µM* | ? | 1.58µM* | ?
O=C(N/N=C/C=C/c1ccccc1)c1ccc(Br)cc1 | 2.8% | 3.16µM* | 5.1% | 4.47µM* | -17.9%
Cc1ccsc1/C=N/NC(=O)c1nnn(-c2nonc2N)c1C | 7.4% | ? | -10.5% | ? | 8.0%
CC(C)(NC(=O)NC(CO)c1ccccc1)c1cccc(C(C)(C)NC(=O)NC(CO)c2ccccc2)c1 (stereo not given) | 1.9% | nt | -22.9% | nt | 7.9%
CCOC(=O)CSc1cccc2cccnc12 | -34.9% | ? | 3.55µM* | 10µM* | ?
CCCc1c(C(=O)N/N=C/c2cccs2)nnn1-c1nonc1N | 0.8% | ? | -18.5% | 6.31µM* | 3.5%
SMILES | GLP1R ag | RORg inh | GLP1R cytotox | VP16 counter | GLP1R inv ag
C=CCC(C)(O)c1cccc(Br)c1 (stereo not given) | nt | 13.4% | nt | -9.8% | nt
Cc1ccc(C(=O)Nc2cccc(C(=O)OCc3cc(=O)n4nc(C5CC5)sc4n3)c2)cc1 | nt | nt | -5.1% | nt | -9.5%
Cc1ccsc1/C=N/NC(=O)c1ccncc1 | 4.2% | 3.55µM* | ? | 7.08µM* | ?
Cc1ccc2nc(N(CCCN(C)C)C(=O)c3ccc4c(c3)CCCC4)sc2c1 | -42.1% | ? | ? | ? | 0.0%
COc1cccc(/C=N/NC(N)=S)c1OCc1cccc(Cl)c1 | 15.0% | 2.82µM* | ? | 3.98µM* | ?
O=C(Nc1ccccc1O)C(c1ccccc1)c1ccccc1 | 6.6% | ? | -5.2% | 15.8µM* | ?
O=C(N/N=C/c1ccccc1Cl)C1CC1 | -4.4% | -15.2% | -12.4% | -16.6% | -16.9%
CC(C)(C)NC(=O)C(=O)NNC(=O)c1cccc(Br)c1 | 2.8% | ? | -5.1% | ? | 16.7%
Cc1cccc(NC(=S)NC2CC3CCC(C2)N3Cc2ccco2)c1C (stereo not given) | -0.9% | -43.8% | -0.1% | -12.5% | 6.2%
Cc1ccc(NC(=O)C(=O)NCc2ccc(/C=N/NC(=O)c3c(C)nc4ccccn34)o2)cc1 | 11.2% | -9.1% | 15.5% | 1.1% | 27.9%
CC[C@@H](c1ccccc1)n1c(=O)n2n(c1=O)[C@H]1[C@H](O)[C@H]3O[C@@H]3/C(=N/OCC(C)C)[C@@H]1CC2 | nt | -1.3%[10 µM] | nt | 5.3%[10 µM] | nt
COc1ccc(Br)cc1/C=N/NC(=O)c1cc(Br)ccc1O | nt | -7.6% | nt | -8.6% | nt
O=c1nccc(N/N=C/c2ccccc2O)[nH]1 | 6.8% | 3.55µM* | 58.7% | 7.08µM* | ?
O=C(C1CCC(Cn2c(=S)[nH]c3ccccc3c2=O)CC1)N1CCOCC1 (stereo not given) | 6.6% | 11.2µM* | -6.4% | ? | 9.1%
CCOC(=O)CNC(=S)N(Cc1ccccc1F)C1CCCCC1 | -3.9% | 11.2µM* | -0.8%[7.66 µM] | -6.0% | ?
Cn1cccc1/C=N/n1c(-c2ccccc2)n[nH]c1=S | -2.4% | 14.1µM* | -8.4% | ? | 12.3%
Cc1nc(NC2CCCCC2)c2nc(-c3ccccc3)n(CCN3CCCC3)c2n1 | nt | ? | nt | -0.6% | nt
CC1(CC(=O)Nc2ccccc2)NC(=S)N(c2ccccc2)N1 (stereo not given) | 0.9% | 7.94µM* | -8.8% | 0.7% | 3.2%
O=C1C[C@@H](c2ccccc2Cl)N1S(=O)(=O)c1ccccc1[N+](=O)[O-] | nt | -9.0% | nt | 15.0% | nt
CC1=C(C(=O)Nc2ccccc2)C(C(C)C)n2nc(SCc3ccccc3C)nc2N1 (stereo not given) | -0.5% | nt | -9.5% | nt | 2.8%
Cc1ncoc1C(=O)N1CCc2c([nH]c3ccccc23)C1c1ccccc1F (stereo not given) | 13.1% | 9.9% | 0.7%[7.66 µM] | -3.8% | -23.1%[7.66 µM]
COCCc1nn2c(=O)cc(COC(=O)c3ccc(C(C)(C)C)cc3)nc2s1 | nt | nt | 0.4% | nt | -9.5%
OC[C@H]1O[C@H](OC/C=C/c2ccccc2)[C@H](O)[C@@H](O)[C@@H]1O | -5.7% | nt | nt | nt | nt
O=C(CCl)Nc1cccc(S(=O)(=O)N2CCCCCC2)c1 | -23.5% | 35.5µM* | ? | ? | ?
COCCn1c(=O)c(-c2cccs2)nc2cnc(N(C)C)nc21 | nt | -9.2% | nt | -4.4% | nt

Compound activity from PubChem.
